Out of some 52,000 compounds screened, about 4,300 (8.3%) were called active. The sample holds actives, similar compounds and a random draw of the others, so the mix is not that of the screen. Unmarked numbers belong to inactive results. Cut-off read from the data, not from the text of the source: active = survival mostly below about 52% (no sharp cut-off); inactive = mostly above about 56%.

This test concerns DeltatarO mutant. In words: S. aureus survival, RN4220 and DeltatarO strains – OD600, teichoic acid synthesis inhibitors, primary screen (AID 463173). The conditions noted are these: S. aureus RN4220 wild type/DeltatarO growth, OD600, 18 h, hits give low values, screened at 18.75 µg/mL (by protocol).
As for `CCOC(=O)c1cc(-c2ccccc2)n(CCC(=O)NCCc2ccc(C)cc2)c1C`, the survival was 71%.
The value for `Cc1ccc(Cn2c(CNC(=O)c3ccccc3Br)nc3cccnc32)cc1` was 120%; that for `COc1ccc(N2CC(NC(=O)c3ccco3)CC2=O)cc1OC` (stereo not drawn) was 89%.
Then `CCOC(=O)CN1C(C(=O)c2ccccc2)=C(OC(=O)c2ccccc2)c2ccccc2S1(=O)=O`, with 56%; and `CCOc1ccc(-c2cnc(NCc3cccc(Cl)c3)n2C)cc1`, with 30% (active); and `COc1ccc(CCNC(=O)c2cc3c(=O)n4cccc(C)c4nc3n2C)cc1`, with 67%.
The value for `Cc1ccc(N2CC(NC(=O)c3ccc(S(=O)(=O)N4CCCC4)cc3)CC2=O)cc1C` (stereo not drawn) was 83%; that for `CCOC(=O)C1CCCN(C(=O)c2[nH]c3ccccc3c2Sc2ccc(Cl)cc2)C1` (stereo not drawn) was 37% (active).
For `Cc1ccc(N(CC(=O)N2CCN(c3cccc(C)c3C)CC2)S(=O)(=O)c2c(C)nn(C)c2C)cc1`, the survival was 75%.
Consider `Cc1ccc2oc(C(=O)Nc3sc4c(c3C(=O)NCC3CCCO3)CCC4)cc(=O)c2c1` (stereo not drawn), for which the survival was 79%.
Consider `C=CCNc1nc(Cl)nc(Cl)n1`, for which the survival is 99%.
The value for `COc1cccc(C(=O)Nc2cccc(C(=O)OCc3cc(=O)n4nc(C(C)C)sc4n3)c2)c1` was 101%; that for `Cn1cc(C(c2ccccc2)c2ccc(Cl)s2)c2ccccc21` (stereo not drawn) was 102%.
The value for `CC(=O)c1ccc(NC(=O)COc2ccccc2-c2nc(C(C)C)no2)cc1` was 55% (active); that for `COc1ccccc1NC(=O)N1c2ccccc2Sc2ccccc21` was -6% (active); that for `CCCc1nn2c(=O)cc(COC(=O)c3ccc(NC(=O)COc4ccccc4)cc3)nc2s1` was 92%.
Turning to `O=C(c1nc(-c2ccc(Cl)cc2)n2c1CCCCC2)N1CCN(c2ccccc2)CC1`, the survival was 88%.
Then `CC(C)CCn1c(=O)c2sccc2n2c(CCCC(=O)NCc3ccc(F)cc3)nnc12`, with 88%; and `COc1ccc(OC(=O)c2cc(-c3ccc4c(c3)OCCO4)on2)cc1`, with 101%; and `COc1ccc(CNC(=O)CSCc2cnn(-c3ccccc3)c2-n2cccc2)cc1OC`, with 106%.
Then `COc1ccc(NC(=O)C2CCCN(c3cnccn3)C2)c(OC)c1` (stereo not drawn), with 107%; and `CC(C)c1ccc(C2=CC(c3cccc(Cl)c3)n3ncnc3N2)cc1` (stereo not drawn), with -1% (active); and `Cc1ccc(C)c(NC(=O)CN2C(=O)COc3ccc(Cl)cc32)c1`, with 69%.

The values are drawn from PubChem BioAssay AID463173 (ICCB-Longwood Screening Facility, Harvard Medical School, 2010).
